Legend:
[1] = NFkB reporter suppression in cystic fibrosis bronchial cells – cell-based, uHTS hits, panel, cytotoxicity readout, dose response (AID 624344); details: CF bronchial epithelial cells, PAF-induced NFkB reporter inhibition, with PAF, run 1; at 79 µM (top of the series) unless noted
[2] = as above; details: CF bronchial epithelial cells, PAF-induced NFkB reporter inhibition, with PAF, run 2; at 79 µM (top of the series) unless noted

Structure (SMILES) | inhibition [1] | inhibition [2]
Nc1ncnc(Sc2ccc(Cl)cc2)c1[N+](=O)[O-] | 101% | 85.6%
COc1ccc(CN2C[C@H]3CCCN3c3cc(Br)ccc3S2(=O)=O)cc1 | 74.6% | 92.2%
CC1=C(C(=O)OCc2ccc3c(c2)OCO3)C(c2ccc(O)c([N+](=O)[O-])c2)NC(=O)N1 (centres undefined) | 94.5% | 89%
COc1ccc(S(=O)(=O)N(C(C)=O)c2ccc(OC(C)=O)c3ccccc23)cc1[N+](=O)[O-] | 59.1% | 99.4% [at 39.5 µM]
O=C(O)/C=C/c1ccc2c(-c3ccccc3)onc2c1 | 113% | 105%
Cc1nc2c(O)c3c(c(O)c2nc1C)C1C=CC3CC1 | 114% | 103%
Cc1cccc(N=c2oc3cc(O)ccc3cc2C(N)=O)c1 | 87.7% | 80%
COc1ccc(-c2csc(NC3OC(=O)c4c3ccc(OC)c4OC)n2)cc1OC (centres undefined) | 109% | 100%
O=c1[nH]nc(Sc2ncnc3sccc23)n1CCc1ccccc1 | 100% | 105%
Cc1nnc(SCC(=O)N2CCC(c3noc4ccc(F)cc34)CC2)s1 | 101% | 112%
Cc1ccc(C)c(S(=O)(=O)N(C(=O)c2ccncc2)c2ccc(OC(=O)c3ccncc3)cc2)c1 | 104% | 118%
CC(=O)Oc1ccccc1C(=O)Oc1ccc(/C=N/n2cnnc2)cc1 | 106% | 105%
Cn1c(SC2=CS(=O)(=O)c3ccccc32)nc2ccccc21 | 101% | 102%
Cc1ccc(N(C)C(=O)c2cc(S(=O)(=O)N3CCCCC3)c[nH]2)cc1 | 93.5% | 79%
COc1ccc(-c2cc(C(F)(F)F)nc(S(=O)(=O)CCCC(=O)Nc3cccnc3Cl)n2)cc1OC | 99.5% | 99.1%
N#Cc1c(-c2ccc(Cl)cc2)n(O)c2ccccc12 | 111% | 103%

Structure (SMILES) | inhibition [1] | inhibition [2]
N#CC(C#N)c1ccnc2ccccc12 | 110% | 102%
CN(C)/C=C/C(=O)c1ccc2noc(-c3ccccc3)c2c1 | 118% | 105%
S=c1[nH]nc(-c2ccncc2)n1/N=C/C(Cl)=C\c1ccccc1 | 101% | 109%
CCOc1ccc(-n2c(C)c(C(C)=O)c3cc(OC(C)=O)ccc32)cc1 | 89% | 90%
CC1CCc2c(sc3ncnc(N4CCOCC4)c23)C1 (centres undefined) | 114% | 101%
C/C(=N\Nc1cc(N2CCOCC2)ncn1)c1cccc([N+](=O)[O-])c1 | 115% | 95.3%
COc1cccc(NC(=O)CN(C)CC(=O)Nc2ccc(C)c([N+](=O)[O-])c2)c1 | 80.7% | 101%
CCOC(=O)/C=c1/s/c(=C\c2c(OC)ccc3ccccc23)c(=O)n1CC(=O)NCC1CCCO1 (centres undefined) | -195% | 46.6% [at 39.5 µM]
O=[N+]([O-])c1cccc(NC(=S)Nc2nc(-c3ccccc3Cl)cs2)c1 | 108% | 99.8%
Cc1ccc(CCC(=O)Nc2ncc(Cc3cccc(Cl)c3Cl)s2)o1 | 101% | 112%
O=c1c(O)c(-c2ccccc2)oc2cc(O)cc(O)c12 | 103% | 106%
O=C1N(c2ccccc2C(F)(F)F)O[C@@]1(c1ccccc1)C1CCCCC1 | 99.3% | 105%
O=C(Nc1ccc(Cl)cc1)c1nc[nH]c1C(=O)NCCCCNC(=O)c1[nH]cnc1C(=O)Nc1ccc(Cl)cc1 | 98.8% | 105%
C=C(C)[C@@H]1CCC2(C(=O)O)CC[C@]3(C)[C@H](CC[C@@H]4[C@@]5(C)CCC(=O)C(C)(C)[C@@H]5CC[C@]43C)[C@@H]12 (some centres undefined) | 86.7% | 102%
Cc1ccc(-c2c(C#N)c(N)n3c(nc4ccccc43)c2C#N)cc1 | 109% [at 39.5 µM] | 50.7%
CC(=O)c1c(C)n(-c2ccccc2)c2ccc(O)cc12 | 90.8% | 91.5%

— PubChem BioAssay
